Compound activity deposited in PubChem by several laboratories.
MPTP block = permeability transition pore inhibition; 360,000 compounds, 1.4% hits; inhibition, % at 10 µM; isolated mouse mitochondria, Ca2+ swelling absorbance, 30 min;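 active = inhibition of 50% or more, scaled per plate between neutral and stimulator controls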;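 note: 0% = DMSO wells given calcium and 100% = 1 mM EGTA wells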
Beta apoptosis = beta cell apoptosis inhibition; protection from apoptosis, % (concentration not given with the values); INS-1E cytokine-induced death, ATP luminescence, 48 h; percent of positive-control rescue, neutral wells zero; 300,000 compounds, 0.8% hits; AID 435005;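 active = Every replicate reaches about 75%, or at least half do and their mean reaches it too, limit read from the data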;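 note: 0% = cytokine-treated negative control wells and 100% = positive control rescue; higher means more ATP so stronger rescue from cytokine killing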
GRIN3A LBD mod = modulators (binders) of human NR3A ligand-binding domain | Tm shift relative to glycine control, % at 25 µM | NR3A LBD differential scanning fluorimetry, Tm shift; 0% = protein alone, 100% = glycine-bound protein | 340,000 compounds, 2.5% hits | AID 1259313;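 active = melting temperature shift of at least 10% of the positive control shift, at one fixed dose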
Mdm2-MdmX inh = human Mdm2/MdmX binding inhibition; O15151+Q00987; SaOS-2 split-luciferase Mdm2/MdmX complementation, luminescence; inhibition, % at 8 µM; 330,000 compounds, 3% hits;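 active = inhibition of at least 50% at 8 µM in the primary screen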
Target sequence (O15151 whole entry, looked up): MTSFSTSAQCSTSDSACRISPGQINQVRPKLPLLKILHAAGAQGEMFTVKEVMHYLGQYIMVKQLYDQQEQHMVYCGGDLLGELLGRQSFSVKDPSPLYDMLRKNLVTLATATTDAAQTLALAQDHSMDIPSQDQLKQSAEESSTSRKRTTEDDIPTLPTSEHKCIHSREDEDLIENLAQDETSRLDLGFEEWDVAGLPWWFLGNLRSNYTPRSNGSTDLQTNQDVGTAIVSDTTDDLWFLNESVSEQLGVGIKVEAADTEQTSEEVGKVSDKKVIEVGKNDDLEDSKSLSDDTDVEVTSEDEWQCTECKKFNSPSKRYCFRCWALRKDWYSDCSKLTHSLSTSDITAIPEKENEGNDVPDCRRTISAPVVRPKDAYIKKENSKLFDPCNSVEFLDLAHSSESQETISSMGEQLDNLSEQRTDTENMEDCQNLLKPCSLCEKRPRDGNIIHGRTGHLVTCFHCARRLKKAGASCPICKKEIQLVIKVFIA
Target sequence (Q00987 whole entry, looked up): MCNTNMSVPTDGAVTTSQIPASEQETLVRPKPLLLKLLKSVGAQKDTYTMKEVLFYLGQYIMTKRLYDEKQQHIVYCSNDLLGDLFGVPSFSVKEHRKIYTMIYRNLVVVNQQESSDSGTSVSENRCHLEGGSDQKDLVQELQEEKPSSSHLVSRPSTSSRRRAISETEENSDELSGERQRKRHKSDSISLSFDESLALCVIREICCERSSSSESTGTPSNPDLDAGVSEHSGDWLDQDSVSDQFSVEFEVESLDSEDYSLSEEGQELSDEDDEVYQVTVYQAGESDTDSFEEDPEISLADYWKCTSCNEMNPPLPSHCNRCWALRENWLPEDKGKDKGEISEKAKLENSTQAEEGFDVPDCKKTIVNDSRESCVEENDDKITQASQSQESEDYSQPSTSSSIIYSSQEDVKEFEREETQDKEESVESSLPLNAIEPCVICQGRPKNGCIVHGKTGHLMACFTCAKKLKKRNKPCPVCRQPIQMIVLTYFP
CSC inhib = cancer stem cell inhibition; inhibition, % at 7.5 µM; cancer stem cell-like cells viability, luminescence; 300,000 compounds, 1.1% hits; in the data active = inhibition above about 75%; tested in HMLE shEcad cells
Gli-Sufu antag = Gli-Sufu pathway antagonism. Sufu-KO-LIGHT fibroblasts, Gli luciferase reporter luminescence. inhibition, % at 5 µM. 340,000 compounds, 0.74% hits;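 active = inhibition above about 55%, limit read from the data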;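 note: 0% = DMSO-treated cells and 100% = wells with medium but no cells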
Gli-Sufu confirm = confirmation of Gli-SUFU pathway antagonists; shares compounds with Gli-Sufu antag; Sufu-KO-LIGHT cells, Gli luciferase reporter, luminescence; inhibition, % at 5 µM; 2,500 compounds, 40% hits; AID 602428;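 active = mean inhibition at 5 µM reaching about 45%, limit read from the data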;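 note: plate controls were DMSO-treated cells for no effect and wells lacking cells for full effect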
SufuKO cytotox = cytotoxicity counter-screen for Gli-SUFU antagonists; shares compounds with Gli-Sufu antag; Sufu-KO-LIGHT cells cytotoxicity, ATP luminescence; cytotoxicity, % at 5 µM; 2,500 compounds, 32% hits;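 active = mean cytotoxicity at 5 µM above about 25%, limit read from the data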;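 note: cells exposed to compound overnight for roughly 16 to 18 hours; plate controls were DMSO wells with cells for no effect and medium without cells for full effect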
Wnt3a counter = counter-screen for Gli-SUFU antagonists: Wnt3a reporter inhibition; 2,500 compounds, 20% hits; inhibition, % at 6.25 µM; Wnt-LIGHT cells, Wnt3a-driven luciferase reporter, luminescence; shares compounds with Gli-Sufu antag; AID 651995;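 active = mean inhibition above about 25%, limit read from the data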
Rh123 counter = mitochondrial membrane potential, counter-screen | 5,000 compounds, 78% hits | inhibition, % at 10 µM | shares compounds with MPTP block | isolated mitochondria, Rhodamine 123 fluorescence; in the data active = inhibition above about 22%;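 note: 0% = DMSO vehicle and 100% = positive control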
MPTP swell DR = MPTP inhibition, dose response swelling confirmation; shares compounds with MPTP block; isolated mitochondria swelling, absorbance; IC50, µM; 780 compounds, 58% hits; AID 651561; in the data active = IC50 below about 20 µM
MPTP counter DR = MPTP inhibitor counter-screen activity, dose response. AID 651564. isolated mitochondria counterscreen, fluorescence read-out. 780 compounds, 49% hits. IC50, µM. shares compounds with MPTP block; in the data active = IC50 below about 80 µM
An asterisk follows results filed as active; nt = not tested or not shown. Hits are enriched below; roughly 6.6% of the tested compounds scored in any of these assays.

SMILES	MPTP block	Beta apoptosis	GRIN3A LBD mod	Mdm2-MdmX inh	CSC inhib	Gli-Sufu antag	Rh123 counter	others
CN(C)c1ccc(/C=C/c2cc[n+](C)c3ccccc23)cc1	74.8*	nt	-0.2	nt	nt	87.4*	66.0*
Cc1cccc(-n2c(/C=C/c3ccccn3)nc3ccccc3c2=O)c1	2.9	6.9	-1.4	12.4	6.5	35.8	nt
COc1ccccc1/C=C1\C(=O)NC(=S)N(c2ccccc2)C1=O	1.9	-3.9	3.6	26.2	-1.5	-4.1	nt
O=C(c1ccc(C(F)(F)F)cc1)C1CCCN(Cc2ccncc2)C1 (stereo not drawn)	85.7*	31.8	0.8	14.2	22.4	55.8*	47.8*	Gli-Sufu confirm=38.1;SufuKO cytotox=21.4;Wnt3a counter=-5.0
COC(=O)C1=C(c2ccc(S(C)(=O)=O)cc2)C[C@@H]2CC[C@H]1N2C(=O)N1CCCCC1	-0.1	-5.3	2.1	7.5	-7.0	2.9	nt
C=CCn1c(O)c(C(CC)=Nc2ccc(N(CC)CC)cc2)c(=O)[nH]c1=O	74.6*	-3.2	-2.1	18.5	18.3	23.1	29.0*
Cc1ncc(CN2CCCC(C(=O)c3ccc(C(C)(C)C)cc3)C2)s1 (stereo not drawn)	75.0*	53.8	-1.8	-3.2	14.3	53.1	73.1*	Gli-Sufu confirm=14.0;SufuKO cytotox=23.7;Wnt3a counter=-89.7
Cn1c(O)c(C=NC2CCCCCC2)c(=O)[nH]c1=S	-0.7	-5.5	-0.8	1.5	-11.6	16.1	nt
Cc1ccc(-n2c(O)c(C=NCCC3=CCCCC3)c(=O)[nH]c2=O)cc1	-1.5	nt	-3.2	7.6	1.0	0.8	nt
O=C1NC(=S)NC(=O)C1=Cc1ccc2c(c1)CCN2CCCCl	60.3*	nt	0.9	15.6	-4.5	3.0	-13.9
O=C(Nc1nccs1)C(Cl)(Cl)Cl	-2.7	-1.2	0.6	-2.1	-3.3	5.6	nt
CCCCC1(CCCC)C(=O)NC(=Nc2cccc(C)c2)NC1=O	91.9*	6.5	-3.6	18.1	32.4	-5.3	92.6*
CCN1C(=O)/C(=C/c2ccc(N(CC)CC)cc2OC)C(=O)NC1=S	65.8*	-6.2	14.1*	7.5	nt	8.6	-12.7
O=C(C[N+]12CCC(CC1)C(C(O)(c1ccccc1)c1ccccc1)C2)c1ccc(Br)cc1 (stereo not drawn)	1.6	4.3	0.4	7.4	-11.6	10.0	nt
CC1(C)C(=O)CC[C@@]2(C)C1=CCC1C2CC[C@]2(C)C(=O)CCC12 (stereo partly drawn)	59.4*	16.6	-0.5	19.3	-7.9	8.5	2.6	MPTP swell DR=6.31*;MPTP counter DR=13.2*
CCn1c(O)c(C(=O)CC2NCCc3ccccc32)c(=O)n(CC)c1=S (stereo not drawn)	-3.5	nt	2.6	-9.9	-7.1	0.7	nt
COc1ccc(N2C(=O)NC(=O)/C(=C\c3ccc([N+](=O)[O-])s3)C2=O)cc1	55.5*	0.9	-7.4	12.3	6.3	-8.4	-13.1
Cc1cccc(C)c1NC(=O)CN(C)CC(=O)Nc1ccc(C#N)c(Cl)c1	-0.7	3.2	-0.1	15.0	-17.9	48.1	nt
CCN1CCN(S(=O)(=O)c2cnc(Cl)c(Br)c2)CC1	0.8	nt	1.0	-5.5	nt	-0.5	nt
CCC(=NCCOc1ccc(Cl)cc1)c1c(O)n(C)c(=O)n(C)c1=O	95.8*	18.6	0.0	-5.1	-2.9	22.8	90.3*
O=c1c2ccccc2nc(-c2ccc(-c3ccccc3)cc2)n1-c1ccncc1	2.1	3.4	-1.6	18.4	-3.1	12.6	nt
CCN(CC)CCNC(=O)c1c(O)c2ccccc2n(Cc2ccccc2)c1=O	-3.5	nt	-1.5	6.7	23.8	-3.0	nt
O=C(Nc1ccc(Cl)cc1)Nc1nccs1	85.6*	5.2	28.2*	19.1	48.2	-3.0	88.6*
CCC(=Nc1cccc(C(F)(F)F)c1)c1c(O)n(C)c(=O)n(C)c1=O	79.6*	-7.2	2.1	6.6	-4.3	10.0	0.6	MPTP swell DR=9.01*;MPTP counter DR=14.3*
CCCCOc1ccc(CCN)cc1Cl	91.6*	2.0	-11.3	6.3	28.7	-21.5	-16.9	MPTP swell DR=6.6*;MPTP counter DR=>80
SMILES	MPTP block	Beta apoptosis	GRIN3A LBD mod	Mdm2-MdmX inh	CSC inhib	Gli-Sufu antag	Rh123 counter	others
Cc1ccc2c(c1)C1CN(C)CCC1N2C(=O)Nc1cccc(Cl)c1 (stereo not drawn)	94.4*	-1.3	17.2*	23.4	26.4	4.4	91.0*
CCC(=NCCN1CCCCC1)c1c(O)n(C)c(=O)n(C)c1=O	0.3	-5.7	0.6	-0.6	nt	9.8	nt
CCN(CC)S(=O)(=O)c1ccc(NN=C(C#N)C#N)cc1	102.6*	3.8	13.3*	-2.2	12.2	2.5	80.3*
CC1([N+](=O)[O-])COP(=O)(Nc2cccc(Cl)c2)OC1 (stereo not drawn)	-0.6	nt	-0.2	nt	nt	-1.6	nt
Cc1ccccc1N1C(=O)NC(=O)/C(=C\c2ccc3c(c2)CCCN3Cc2ccccc2)C1=O	36.7	3.0	-18.2	0.9	6.9	0.3	nt
CCN1C(=O)NC(=O)/C(=C/c2cc(C)n(-c3sc(C)c(C)c3C#N)c2C)C1=O	56.8*	0.1	-3.9	15.8	3.3	0.1	35.0*
O=C(c1ccc2nc3ccc(Cl)cc3c(=O)n2c1)N1CCC2(CC1)OCCO2	1.4	nt	0.6	-1.2	-13.3	-1.7	nt
O=C(c1ccc(Cl)cc1)C1CCCN(Cc2cccc3ncccc23)C1 (stereo not drawn)	96.6*	2.1	-1.7	27.4	8.1	25.5	72.2*
CCN(CC)CCN/N=C(\C)c1c(O)[nH]c(=O)[nH]c1=O	1.2	-2.5	1.5	17.9	-7.5	3.6	nt
C=CCn1c(O)c(C(C)=Nc2ccc(N(CC)CC)cc2)c(=O)[nH]c1=O	5.8	0.7	-2.3	36.0	44.6	5.2	nt
CCC(=NCCc1c[nH]c2ccccc12)c1c(O)n(C)c(=O)n(C)c1=O	69.9*	37.5	2.2	27.9	27.5	32.9	58.6*
CCCc1nc2ccc(Br)cc2c(=O)n1-c1ccc([N+](=O)[O-])c(C(F)(F)F)c1	93.9*	98.7*	4.7	36.5	126.8*	43.8	79.4*
CCN(CC)CCCNC(=O)c1c(O)c2ccccc2n(Cc2ccccc2)c1=O	78.9*	2.1	-0.6	27.5	-7.8	14.7	-6.8	MPTP swell DR=16.3*;MPTP counter DR=>80
